# Assay outcomes (PubChem)
# PINK1 modulator = A Quantitative High throughput Screen to Identify Chemical Modulators of PINK1 Expression | hit rate 0.2% among 410,000 | PINK1 immunofluorescence, high-content cytometry, 24 h | Potency, µM (doses to about 76.6 µM), hits mostly activators; active = well fitted activation curve with a large enough effect; inconclusive = small, poorly fitted or top-dose-only effect; cell line not stated here; also: nearly all actives have a fitted effect of over 65% in size
#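 Cells are seeded, rested 12 hours, then given compound at five concentrations or DMSO for 24 hours. After fixation, blocking and antibody staining, PINK1 amount and mitochondrial localization are scored; CCCP serves as control.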
# SW480 rereplic = A quantitative high throughput screen for small molecules that induce DNA re-replication in SW480 colon adenocarcinoma cells; AID 624297, 2012; SW480 DNA re-replication, Hoechst DNA content imaging, 48 h; hit rate 1.8% among 340,000; Potency, µM (titrated, usually from 46.1 µM), most hits filed as activators; also: nearly all actives have a fitted effect of over 55% in size
#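 Image-based read-out: total Hoechst fluorescence of nuclei (405 nm excitation, 500-530 nm emission), with hits raising the fraction of high-intensity nuclei. SW480 colon cells incubated 48 hr with compounds at 37 C.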
# KB-3-1 tox = qHTS assay for MDR1-selective chemotherapeutics: Primary screen using the parental adenocarcinoma cell KB-3-1; hit rate 1.4% among 400,000; KB-3-1 viability, CellTiter-Glo ATP luminescence, 72 h; Potency, µM (top dose mostly 46.1 µM), most hits filed as cytotoxic; AID 1347075, 2019; also: nearly all actives have a fitted effect of over 60% in size
#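 Cytotoxicity in the drug-sensitive parental line KB-3-1 was scored as loss of CellTiter-Glo luminescence following 72 h incubation with compound. Values come from curve fitting of normalized concentration-response data.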
# PTAP TSG101 blk = qHTS Assay for Iinhibitors of HIV-1 Budding by Blocking the Interaction of PTAP/TSG101; Tumor susceptibility gene 101 protein (Homo sapiens), Q99816; Fluorescence polarization, FITC-PTAP peptide / Tsg101 binding; Potency, µM (highest dose often 115 µM), hits mostly inhibitors; 340,000 tested, under 10 active; active = well fitted inhibition curve with a large enough effect in the main read-out, with a control signal flat, not every such curve was filed as active; inconclusive = small, poorly fitted or top-dose-only effect, or effect the other way, or a change in a side signal; inactive = no such curve, though single readings can be large or run the other way
# Target sequence (Q99816 whole entry, looked up): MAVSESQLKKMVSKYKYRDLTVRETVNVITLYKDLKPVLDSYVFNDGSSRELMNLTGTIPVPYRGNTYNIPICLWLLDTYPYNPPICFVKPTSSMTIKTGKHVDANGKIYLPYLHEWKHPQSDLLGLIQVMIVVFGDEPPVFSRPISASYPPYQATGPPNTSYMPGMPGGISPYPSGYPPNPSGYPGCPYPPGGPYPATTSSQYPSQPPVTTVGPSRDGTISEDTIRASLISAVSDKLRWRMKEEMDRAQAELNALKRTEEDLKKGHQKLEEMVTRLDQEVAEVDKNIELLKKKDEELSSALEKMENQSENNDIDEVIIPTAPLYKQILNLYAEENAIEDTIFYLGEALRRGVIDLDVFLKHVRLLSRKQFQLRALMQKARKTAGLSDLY
#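 FP read-out: FITC-PTAP peptide, 50 nM final, binding Tsg101 binding domain, 10 uM final; 20 min, r.t.; 10 mM HEPES pH 7.5, 0.15 M NaCl, 0.01% Tween 20, 3 mM EDTA, 0.1 mM TCEP.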
# MCF10A rerep = A quantitative high throughput screen for small molecules that induce DNA re-replication in MCF 10a normal breast cells. Potency, µM (top dose mostly 46.1 µM), usual class: activators. AID 624296, 2012. hit rate 2.9% among 350,000. MCF 10A DNA re-replication, Hoechst nuclear intensity, 48 h; also: nearly all actives have a fitted effect of over 50% in size
# KB-V1 cytotox = qHTS assay for MDR1-selective chemotherapeutics: Primary screen using the drug-selected MDR subline cells KB-V1; Potency, µM (highest dose often 46.1 µM), actives largely listed as cytotoxic; hit rate 3.4% among 400,000; KB-V1 MDR cells viability, CellTiter-Glo, 72 h; AID 1347076, 2019; also: nearly all actives have a fitted effect of over 60% in size
#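 Readout: CellTiter-Glo luminescence, 10 min after addition. Cells: KB-V1 MDR subline, 72 h at 37 degrees C with compound. Analysis: corrected, normalized data fitted to concentration-effect curves.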
# Numbers stand for hits; n = inactive; u = inconclusive; x = no result given; ! = not confirmed by another sample. Sampled rows, rich in hits. Any-hit rate of the full collection: about 6.8%. Unless noted, calls follow the shape of the dose curve; as a rule, active = well fitted curve in the direction sought with a large enough effect; inconclusive = small, poorly fitted or top-dose-only effect, or another doubt; inactive = no such curve, though single readings can be large; an effect the other way counts as inactive or inconclusive.
SMILES,PINK1 modulator,SW480 rereplic,KB-3-1 tox,PTAP TSG101 blk,MCF10A rerep,KB-V1 cytotox
c1ccc(CSc2ccc(-c3ccc4c(c3)OCO4)nn2)cc1,n,n,16µM,n,u,n
CCCC(O)(c1ccc(Cl)cc1)C(CN1CCOCC1)c1ccc(Cl)cc1 (stereo not given),n,u,u,n,u,16.4µM
O=c1c2c3c(sc2n(CCN2CCOCC2)c(=O)n1Cc1ccco1)CCCCC3,n,u,n,n,n,u
COc1cc(NC(=O)CSc2nnc3ccccn23)cc(OC)c1,n,n,n,n,n,n
Cc1nc2ccccn2c1-c1csc(Nc2ccc(C(=O)O)cc2)n1,n,11.6µM,u,n,11.6µM,u
COc1ccc(/C=N\NC(=O)c2ccccc2F)cc1COc1ccc(F)cc1,n,n,n,n,n,n
COc1ccccc1/C=N/NC(=O)CSc1ccc2ccccc2n1,n,u,n,n,16.4µM,n
COc1ccc(NC(=O)COc2ccc(/C=C/c3cccc[n+]3C)cc2OC)cc1,n,n,n,n,n,u
Cn1c(=O)c2sccc2n2c(CCCC(=O)NC3CCCCC3)nnc12,n,x,x,x,x,x
CCOC(=O)c1ccc(NC(=O)CN2C(=O)c3cccnc3Sc3ccccc32)cc1,n,x,n,x,x,n
COc1ccc(-n2cc(-c3ccccc3)[nH]c2=S)c(OC)c1,n,18.4µM,16.4µM,n,16.4µM,n
COc1cc(-c2nnc(NC(=O)CCS(=O)(=O)c3ccc(F)cc3)o2)cc(OC)c1OC,n,n,n,n,16µM,n
COC(=O)c1ccc(C(=O)OC)c(NC(=S)N2CCC(C)CC2)c1,n,u,n,n,n,16.4µM
COC(=O)C(C)NC(=O)N1CCN(c2nnc(C)c3c(C)n(-c4ccc(Cl)cc4)nc23)CC1 (stereo not given),n,x,n,x,x,n
Cc1cc(CSc2ccccc2)ccc1NC(=O)c1ccc(Cl)c([N+](=O)[O-])c1,n,n,n,n,18µM,n
O=C(c1nc2ccccc2[nH]1)c1ccccc1[N+](=O)[O-],n,n,u,n,n,n
CCCn1nc(C(=O)NCC2COc3ccccc3O2)c2ccccc2c1=O (stereo not given),n,n,n,n,n,7.3µM
COc1ccc(OC)c(CN2CCN(C(=O)c3ccc(F)cc3)CC2)c1,n,n,n,n,n,n
COc1ccc(/C=N\NC(=O)c2ccccc2Br)cc1COc1c(F)c(F)cc(F)c1F,n,u,x,n,4.61µM,x
Cc1ccc(OCc2cc(=O)n3c4c(sc3n2)CCCC4)c(C)c1,n,x,n,x,x,n
COC(=O)c1ccc(NC(=O)Nc2ccc(F)cc2)cc1,n,n,n,n,u,n
O=C(Cc1nc2ccccc2[nH]1)c1cccc([N+](=O)[O-])c1,14µM,u,u,n,7.3µM,n
Cn1ccc2c(OCC(=O)Nc3ccc(OC(F)(F)F)cc3)cccc2c1=O,n,x,x,x,x,x
Cc1ccccc1C(=O)Nc1nnc(S(=O)(=O)N2CCc3ccccc32)s1,n,x,n,x,x,n
CCCn1c2c(c(O)c(C(=O)Nc3ccccc3)c1=O)CCCC2,n,n,n,n,n,15µM
SMILES,PINK1 modulator,SW480 rereplic,KB-3-1 tox,PTAP TSG101 blk,MCF10A rerep,KB-V1 cytotox
CCOc1ccc(C(C)NC(=O)Cc2ccccc2)cc1OCC (stereo not given),n,14.6µM,u,n,n,n
CC(C)c1cnc2c(c1SCC(=O)Nc1ccc(C(N)=O)cc1)c(=O)n(C)c(=O)n2C,n,x,x,x,x,x
CS(=O)(=O)N(Cc1ccc(Cl)cc1)c1ccc(C(=O)NCCSc2ccccn2)cc1,n,u,u,n,u,5.8µM
CCOC(=O)c1cccc(NS(=O)(=O)c2c(C)[nH]c(=O)[nH]c2=O)c1,n,n,n,n,n,n
COc1cc(/C=C(\C#N)c2nc3ccccc3c(=O)[nH]2)cc(OC)c1OC,n,x,n,x,x,n
COc1cc(/C=C2/SC(=S)N(Cc3ccccc3)C2=O)cc(Cl)c1O,n,n,u,u,n,n
CS(=O)(=O)NCC(c1ccco1)N1CCN(c2ccccc2)CC1 (stereo not given),n,x,x,x,x,x
CCc1cccc(N=c2c([N+](=O)[O-])nn(-c3ccc4c(c3)OCCO4)n2O)c1,n,n,n,n,n,u
CCOC(=O)c1cccc(NC(=O)CSc2ncc3c(n2)-c2ccc(Cl)cc2N(Cc2ccccc2)S3(=O)=O)c1,n,x,n,x,x,n
CCOC(=O)c1cc(-c2ccc(OC)c(S(=O)(=O)N3CCN(c4ccccc4)CC3)c2)on1,n,x,n,x,x,n
CC(=O)Nc1cc(C(=O)NCc2ccccc2)ccc1Sc1ccc(C)cc1,n,x,x,x,x,x
O=C1CCc2cc(S(=O)(=O)Nc3cc(F)cc(Cl)c3)c(F)cc2N1,x,x,n,x,x,n
CCN(CC)CCNC(=O)c1cnn(-c2ncc3c(n2)-c2ccc(OC)cc2CC3)c1C,n,x,x,x,x,x
O=C(NCc1ccccc1)C(=O)NCC1COc2ccccc2O1 (stereo not given),n,u,n,n,12µM,5.2µM
Cc1ccc2oc(-c3ccc(C)c(NC(=S)NC(=O)c4cccs4)c3)nc2c1,n,n,n,n,10µM,n
Cc1ccc(-c2cn(-c3ccccc3)c(SCC(=O)NC3CCS(=O)(=O)C3)n2)cc1C (stereo not given),n,n,n,n,n,3.7µM
COC(=O)c1cccc(NC(=O)Nc2ccc(Cl)c(Cl)c2)c1,u,n,n,x,u,15µM
Cc1ccc(N2CC(C(=O)Nc3nc4ccc(S(C)(=O)=O)cc4s3)CC2=O)cc1 (stereo not given),n,n,u,n,n,6.5µM
Cc1ccc2c(=O)cc(C(=O)N(Cc3ccc(N(C)C)cc3)C3CCS(=O)(=O)C3)oc2c1 (stereo not given),n,x,n,x,x,n
